Screening data (PubChem)
SRC1 inh – SRC1 coactivator transcriptional activity inhibitors, primary screen, cell-based, luminescence. Nuclear receptor coactivator 1 (Homo sapiens), Q15788. HEK293 GAL4-SRC1 luciferase reporter. inhibition, % at 3.6 µM. 360,000 tested, 0.12% active. AID 588354, 2011;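 active = inhibition above the campaign mean plus 3 SD, with each screening campaign given its own cutoff, cut at about 60% in these data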
Gli-Sufu antag – Gli-Sufu pathway antagonists, primary screen, luciferase luminescence, Sufu-KO-LIGHT cells, uHTS | AID 588413, 2011 | inhibition, % at 5 µM | 340,000 tested, 0.74% active | Sufu-KO-LIGHT fibroblasts, Gli luciferase reporter luminescence;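 active = inhibition above about 55%, limit read from the data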
SRC2 inh – inhibition of GAL4-SRC2 driven luciferase reporter, primary screen, SRC2 inhibitor project, cell-based, luminescence | HEK293 GAL4-SRC2 luciferase reporter | inhibition, % at 9 µM | 370,000 tested, 0.17% active | AID 651957, 2012;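 active = inhibition above the mean inhibition of all tested compounds plus 3 SD, set per campaign, cut at about 52% in these data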
NR2F2 inh – NR2F2 transcriptional activity inhibitors, primary screen, cell-based, luciferase reporter, HEK293T, luminescence; 370,000 tested, 0.7% active; HEK293T NGFI-A luciferase reporter; inhibition, % at 8.6 µM; COUP transcription factor 2 (Homo sapiens), P24468;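 active = inhibition above a per-plate cutoff, mean inhibition of test wells between control levels plus 3 SD, cut at about 38% in these data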;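 also: cells cotransfected with COUP-TFII expression vector driving the NGFI-A reporter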
Target sequence (P24468 whole entry, looked up): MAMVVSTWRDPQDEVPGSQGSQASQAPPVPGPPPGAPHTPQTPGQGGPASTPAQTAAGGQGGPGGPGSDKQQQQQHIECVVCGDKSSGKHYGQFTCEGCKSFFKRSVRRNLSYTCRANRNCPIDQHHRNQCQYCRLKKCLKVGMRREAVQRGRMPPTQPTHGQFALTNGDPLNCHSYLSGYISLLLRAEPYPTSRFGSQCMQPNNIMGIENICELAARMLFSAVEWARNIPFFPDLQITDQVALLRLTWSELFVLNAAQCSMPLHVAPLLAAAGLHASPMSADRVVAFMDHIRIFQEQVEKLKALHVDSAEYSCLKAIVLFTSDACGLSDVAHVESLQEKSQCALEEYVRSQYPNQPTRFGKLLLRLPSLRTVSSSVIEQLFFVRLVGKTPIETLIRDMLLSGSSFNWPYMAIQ
SRC3 inh – SRC3 coactivator transcriptional activity inhibitors, primary screen, cell-based, luminescence; HEK293 GAL4-SRC3 luciferase reporter; Nuclear receptor coactivator 3 (Homo sapiens), Q9Y6Q9; inhibition, % at 3.6 µM; 360,000 tested, 0.17% active;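 active = inhibition above a per-campaign cutoff, the mean of all compounds plus 3 SD, cut at about 60% in these data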;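 also: higher means less SRC3-driven luciferase light from the GAL4 reporter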
LRH-1 inv ag – LRH-1 (NR5A2) inverse agonists, primary screen, cell-based, luminescence, HEK293T, StAR-luciferase reporter | LRH-1 transfected, 24 h | 360,000 tested, 0.13% active | AID 602396, 2012 | inhibition, % at 3.6 µM | Nuclear receptor subfamily 5 group A member 2 (Homo sapiens), O00482;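 active = inhibition above the mean inhibition of all tested compounds plus 3 SD, cut at about 73% in these data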
Gli antag conf – Gli-SUFU pathway antagonists, confirmation, single concentration, luciferase luminescence, Sufu-KO-LIGHT cells | 2,500 tested, 40% active | inhibition, % at 5 µM | shares compounds with Gli-Sufu antag | Gli luciferase reporter;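 active = mean inhibition at 5 µM reaching about 45%, limit read from the data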
Gli cytotox – cytotoxicity in Sufu-KO-LIGHT cells, confirmation, cytotoxicity control for Gli-SUFU antagonist project, cell-based, ATP luminescence, single concentration; shares compounds with Gli-Sufu antag; AID 651994, 2013; 2,500 tested, 32% active; cytotoxicity, % at 5 µM;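 active = mean cytotoxicity at 5 µM above about 25%, limit read from the data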;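 also: cells exposed to compound overnight for roughly 16 to 18 hours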
Wnt3a cs – Wnt3a reporter signal inhibition, confirmation, counter-screen for Gli-SUFU antagonist project, Wnt-LIGHT cells, luminescence, single concentration; shares compounds with Gli-Sufu antag; Wnt3a-driven luciferase reporter; inhibition, % at 6.25 µM; 2,500 tested, 20% active; AID 651995, 2013;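 active = mean inhibition above about 25%, limit read from the data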
Of the large screens only hits and unclear results are named; the others gave an inactive call (follow-up assays come after a bar, where shown). This is a sample that favours compounds with a hit; in the whole collection about 1.3% have one here.

NC(=O)CC(NC(=O)c1ccc(Br)cc1)c1ccc(N2CCCCCCC2)c([N+](=O)[O-])c1 (stereo unspecified)	Gli-Sufu antag 60 | Gli antag conf inactive | Gli cytotox inactive | Wnt3a cs inactive
COCCCN1C(=O)[C@H](CC(=O)N2CCSCC2)[C@]2(C(=O)OC)CCCCC=C12	none (no result: SRC1 inh, Gli-Sufu antag, SRC3 inh, LRH-1 inv ag)
Cc1cc(C(C)(C)C)ccc1OCCCCN1CCCC1	none
Cc1[nH]cnc1/C=N\NC(=O)c1cccc(S(=O)(=O)N(C)C)c1	none (no result: SRC1 inh, Gli-Sufu antag, SRC3 inh, LRH-1 inv ag)
CCOc1ccc2cc(C(=O)NCc3ccccc3)c(=N)oc2c1	none | Gli antag conf inactive | Gli cytotox inactive | Wnt3a cs inactive
C/C(=N/NC(=O)CSc1nnc(SCc2ccc(C)cc2)s1)c1cccc(O)c1	none (no result: SRC1 inh, Gli-Sufu antag, SRC3 inh, LRH-1 inv ag)
CC1(C)CC(=O)C=C(Nc2ccccc2NC(=O)c2cc(F)cc(F)c2)C1	none (no result: SRC1 inh, Gli-Sufu antag, SRC3 inh, LRH-1 inv ag)
C=CCn1nc([N+](=O)[O-])nc1Sc1cccc2cccnc12	Gli-Sufu antag 67.8 (no result: SRC2 inh, NR2F2 inh) | Gli antag conf 48.5 | Gli cytotox inactive | Wnt3a cs inactive
O=C(NCc1ccccc1)Nc1ccccc1C(=O)N1CCCC1	none (no result: SRC1 inh, Gli-Sufu antag, SRC3 inh, LRH-1 inv ag)
COC(=O)N1C[C@H](O)[C@H](O)C[C@@H]1c1ccccc1Br	none (no result: SRC1 inh, Gli-Sufu antag, SRC3 inh, LRH-1 inv ag)
CC(C)(C)C1CCC(OC(=O)C[N+]2(C)CCCCC2)CC1 (stereo unspecified)	none | Gli antag conf inactive | Gli cytotox inactive | Wnt3a cs inactive
C[C@H](O)[C@@H]1CN2CCc3c([nH]c4c(-c5ccc6c(c5)OCO6)cccc34)[C@@H]2C[C@@H]1N(C)C(=O)NC1CCCCC1	none (no result: SRC1 inh, Gli-Sufu antag, SRC3 inh, LRH-1 inv ag)
Cc1nc(C)c(-c2csc(Nc3ccccn3)n2)s1	none
CCOC(=O)N1CCN(C(=O)C[C@H]2C[C@@]3(C(=O)OC)C(=C[C@H](C(C)C)O[C@@H]3C3CC3)N(Cc3ccco3)C2=O)CC1	none (no result: SRC1 inh, Gli-Sufu antag, SRC3 inh, LRH-1 inv ag)
COc1ccc(N(CC(=O)NCCC2=CCCCC2)S(=O)(=O)c2ccccc2)cc1	Gli-Sufu antag 57 | Gli antag conf inactive | Gli cytotox inactive | Wnt3a cs inactive
CCN(CC)C1=CC(=[N+]2CCCC2)CC(C)(C)C1	Gli-Sufu antag 79.4 | Gli antag conf 81.7 | Gli cytotox 31.6 | Wnt3a cs 47.8
C=CCn1c(SCn2nnc3ccccc3c2=O)nc2scc(-c3cccs3)c2c1=O	none | Gli antag conf inactive | Gli cytotox inactive | Wnt3a cs inactive
COc1ccc(-c2noc(CCC(=O)NC3CCCCCC3)n2)cc1	none
CN1CCN(CCC(=O)Nc2ccc(Br)cc2)CC1	Gli-Sufu antag 84.4 | Gli antag conf inactive | Gli cytotox inactive | Wnt3a cs inactive
Cc1ccc(C(=O)ONc2ccc(N=O)cc2)cc1	Gli-Sufu antag 65 | Gli antag conf inactive | Gli cytotox inactive | Wnt3a cs inactive
BrC(=C\c1ccccc1)/C=N/Nc1nc2ccccc2[nH]1	none | Gli antag conf inactive | Gli cytotox inactive | Wnt3a cs inactive
CCc1c(C)nc2ncnn2c1Nc1ccc(C)cc1	none
CN(C)CCCN1C(=O)C2CCc3[nH]c4ccccc4c3C2C1=O (stereo unspecified)	none | Gli antag conf inactive | Gli cytotox inactive | Wnt3a cs inactive
CC(=O)c1cnc(Nc2ccccc2)s1	Gli-Sufu antag 56.9 | Gli antag conf inactive | Gli cytotox inactive | Wnt3a cs inactive
CCN1C(=O)CS/C1=N\S(=O)(=O)c1ccc(Cl)cc1	none
N#Cc1ccsc1NC(=O)CCN1CCN(C(c2ccccc2)c2ccccc2)CC1	none | Gli antag conf inactive | Gli cytotox inactive | Wnt3a cs inactive
CCc1c2c3n4c1CCC[C@@H]4C[C@@H]3O[Si](C(C)C)(C(C)C)OC(C)C2=O (stereo partly specified)	none (no result: SRC1 inh, Gli-Sufu antag, SRC2 inh, SRC3 inh, LRH-1 inv ag)
CCNc1ccc(C(=O)OC(C(=O)NC(N)=O)C(C)C)cc1[N+](=O)[O-] (stereo unspecified)	Gli-Sufu antag 59 | Gli antag conf inactive | Gli cytotox inactive | Wnt3a cs inactive
CCn1c(COc2ccc(C)cc2)nnc1SCC(=O)Nc1ccc(C(=O)OC)cc1	none (no result: SRC1 inh, Gli-Sufu antag, SRC3 inh, LRH-1 inv ag)
O=C(Cn1cc(C(F)(F)F)ccc1=O)N/N=C/c1ccc(Cl)c(Cl)c1	none | Gli antag conf inactive | Gli cytotox inactive | Wnt3a cs inactive
Cc1ccc(-n2nnnc2SCC(=O)Nc2cccnc2Cl)cc1	none | Gli antag conf inactive | Gli cytotox inactive | Wnt3a cs inactive
Cc1c(OCC(=O)C(C)(C)C)ccc2c3c(c(=O)oc12)CCCC3	Gli-Sufu antag 62 | Gli antag conf inactive | Gli cytotox inactive | Wnt3a cs inactive
C/C(C=NNC(=O)c1cc(-c2ccc(Cl)cc2)n[nH]1)=C\c1ccccc1	none (no result: SRC1 inh, Gli-Sufu antag, SRC3 inh, LRH-1 inv ag)
CCOC(=O)[C@]12CCCC3=C1N(CCC3)C(=O)[C@@H](CC(=O)N1CCN(C(=O)c3ccco3)CC1)C2	none (no result: SRC1 inh, Gli-Sufu antag, SRC3 inh, LRH-1 inv ag)
CCCC(=O)NC(c1ccccc1Cl)c1ccc2cccnc2c1O (stereo unspecified)	Gli-Sufu antag 83, LRH-1 inv ag 84 | Gli antag conf 80 | Gli cytotox 28 | Wnt3a cs 69
O=C(CSCCc1ccccn1)Nc1ccccn1	Gli-Sufu antag 96 | Gli antag conf inactive | Gli cytotox inactive | Wnt3a cs inactive
O=C(N/N=C/c1ccccn1)c1[nH]c2ccc([N+](=O)[O-])cc2c1-c1ccccc1	Gli-Sufu antag 56 | Gli antag conf inactive | Gli cytotox inactive | Wnt3a cs inactive
CCC(C(=O)Nc1ccccc1N1CCCC1)c1cccc(C)c1 (stereo unspecified)	none (no result: SRC1 inh, Gli-Sufu antag, SRC3 inh, LRH-1 inv ag)
COC(=O)c1c(C)oc2ccc(N(C(=O)c3ccncc3)S(=O)(=O)c3ccc(C)cc3C)cc12	Gli-Sufu antag 61 | Gli antag conf 49 | Gli cytotox 27 | Wnt3a cs 36
CN1CCN(C2=Cc3ccccc3Sc3cc(F)c(Cl)cc32)CC1	none | Gli antag conf inactive | Gli cytotox inactive | Wnt3a cs inactive
COC(=O)CCC(=O)NC(=S)Nc1sc(C)c(C)c1C(N)=O	none | Gli antag conf 50 | Gli cytotox 51 | Wnt3a cs inactive
